According to the supplement of paper PMC3898565:
± gives the uncertainty stated by the source.

Tested on: U87
Assay: cell viability relative to vehicle control; higher = less growth inhibition (less active)
Conditions: 10 µM; 72 h
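Note: viable cell number estimated from Alamar Blue fluorescence read at 560/90, part of a single-dose primary screen of an FDA-approved drug library.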

| SMILES | cell viability |
| --- | --- |
| CO[C@H]1/C=C/O[C@@]2(C)Oc3c(C)c(O)c4c(O)c(c(/C=N/N5CCN(C6CCCC6)CC5)c(O)c4c3C2=O)NC(=O)/C(C)=C\C=C\[C@H](C)[C@H](O)[C@@H](C)[C@@H](O)[C@@H](C)[C@H](OC(C)=O)[C@@H]1C | 93.7 ± 1.3% |
| O=C1c2c(O)cc(O)cc2O[C@H](c2ccc(O)c(O)c2)[C@H]1O | 90.7 ± 4.5% |
| COCCCC/C(=N\OCCN)c1ccc(C(F)(F)F)cc1 [Fluvoxamine] | 106 ± 1.5% |
| O=C(NCCO[N+](=O)[O-])c1cccnc1 [Nicorandil] | 101 ± 2.2% |
| O=C1[C@H](CC[C@H](O)c2ccc(F)cc2)[C@@H](c2ccc(O)cc2)N1c1ccc(F)cc1 | 99.1 ± 2.4% |
| Cc1cccc(Nc2ccncc2S(=O)(=O)NC(=O)NC(C)C)c1 | 124 ± 2.1% |
| O=c1c(O[C@@H]2O[C@H](CO)[C@@H](O)[C@H](O)[C@H]2O)c(-c2ccc(O)c(O)c2)oc2cc(O)cc(O)c12 [Isoquercitrin] | 104 ± 1.7% |
| O=C(O[C@H]1[C@H](Oc2ccccc2COC(=O)C2(O)C=CCCC2=O)O[C@H](CO)[C@@H](O)[C@@H]1O)c1ccccc1 (stereo partly drawn) | 104 ± 2.2% |
| Nc1ccc(O)c(C(=O)O)c1 [5-Amino-2-hydroxy-benzoic acid] | 102.5 ± 0.14% |
| CC(C)c1ccc2oc3nc(N)c(C(=O)O)cc3c(=O)c2c1 | 107 ± 1.8% |
| CCc1oc2ccccc2c1C(=O)c1cc(Br)c(O)c(Br)c1 | 107.7 ± 0.81% |
| Nc1c2c(nc3c1CCC3)CCCC2 | 97.1 ± 5.7% |
| CC(C)/N=c1\cc2n(-c3ccc(Cl)cc3)c3ccccc3nc-2cc1Nc1ccc(Cl)cc1 | 51.3 ± 3% |
